Experimental data: PubChem BioAssay AID1159580 (chemical genetic matrix, 2015)
Among all 5,500 compounds or so, about 2,000 (36%) were called active. Roughly 18% stayed inconclusive and do not appear here. No stated cut-off is given here; in the data, active means normalized growth mostly below about 0.91 (no sharp cut-off); inconclusive means no clear call, values can overlap the other calls; inactive means mostly above about 0.92. The list shows a part of the results.

Test: chemical genetic growth profiling, strain panel (AID 1159580);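 further: tested at 20 µM; growth read once vehicle control cultures reached saturation at 30 °C; 1 = growth at the plate median or of vehicle wells; lower values mean less growth of the strain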
Conditions: S. cerevisiae deletion strains, growth OD
[1] = locus YAR019C, strain CDC15, hits give low values
[2] = locus YBL105C, strain PKC1, hits give low values
[3] = locus YBR135W, strain CKS1, hits give low values
[4] = locus YBR136W, strain MEC1, hits give low values
[5] = locus YBR160W, strain CDC28, hits give low values
[6] = locus YDL017W, strain CDC7, hits give low values
[7] = locus YDL028C, strain MPS1, hits give low values
[8] = locus YDL101C, strain DUN1, hits give low values
[9] = locus YDL108W, strain KIN28, hits give low values
[10] = locus YDL132W, strain cdc53, hits give low values
[11] = locus YDL214C, strain PRR2, hits give low values
[12] = locus YDR052C, strain DBF4, hits give low values
[13] = locus YDR054C, strain cdc34, hits give low values
[14] = locus YDR226W, strain ADK1, hits give low values
[15] = locus YDR477W, strain SNF1, hits give low values
[16] = locus YER123W, strain YCK3, hits give low values
[17] = locus YER133W, strain GLC7, hits give low values
[18] = locus YFL009W, strain cdc4, hits give low values
[19] = locus YFL029C, strain CAK1, hits give low values
[20] = locus YFR003C, strain YPI1, hits give low values
[21] = locus YFR019W, strain FAB1, hits give low values
[22] = locus YFR028C, strain CDC14, hits give low values
[23] = locus YGR040W, strain KSS1, hits give low values
[24] = locus YGR092W, strain DBF2, hits give low values
[25] = locus YHR030C, strain SLT2, hits give low values
[26] = locus YHR079C, strain IRE1, hits give low values
[27] = locus YHR205W, strain SCH9, hits give low values
[28] = locus YIL147C, strain SLN1, hits give low values
[29] = locus YJL095W, strain BCK1, hits give low values
[30] = locus YJL128C, strain PBS2, hits give low values
[31] = locus YJL157C, strain FAR1, hits give low values
[32] = locus YJR016C, strain ILV3, hits give low values
[33] = locus YJR066W, strain TOR1 (second series), hits give low values
[34] = locus YKL048C, strain ELM1, hits give low values
[35] = locus YKL067W, strain YNK1, hits give low values
[36] = locus YKL101W, strain HSL1, hits give low values
[37] = locus YKL193C, strain SDS22, hits give low values
[38] = locus YKL203C, strain TOR2, hits give low values
[39] = locus YLR113W, strain HOG1, hits give low values
[40] = locus YLR133W, strain CKI1, hits give low values
[41] = locus YLR403W, strain SFP1, hits give low values
[42] = locus YML070W, strain DAK1, hits give low values
[43] = locus YMR001C, strain CDC5, hits give low values
[44] = locus YMR205C, strain PFK2 (second series), hits give low values
[45] = locus YMR277W, strain FCP1, hits give low values
[46] = locus YNL006W, strain LST8, hits give low values
[47] = locus YNL020C, strain ARK1, hits give low values
[48] = locus YNL161W, strain CBK1, hits give low values
[49] = locus YNL207W, strain RIO2, hits give low values
[50] = locus YNL222W, strain SSU72, hits give low values
[51] = locus YNL307C, strain MCK1 (second series), hits give low values
[52] = locus YOL078W, strain AVO1, hits give low values
[53] = locus YOL136C, strain PFK27, hits give low values
[54] = locus YOR061W, strain CKA2, hits give low values
[55] = locus YOR119C, strain RIO1, hits give low values
[56] = locus YOR231W, strain MKK1, hits give low values
[57] = locus YOR329C, strain SCD5, hits give low values
[58] = locus YPL031C, strain PHO85, hits give low values
[59] = locus YPL153C, strain RAD53, hits give low values
[60] = locus YPL204W, strain HRR25, hits give low values
[61] = locus YPL209C, strain IPL1, hits give low values
[62] = locus YPL256C, strain CLN2, hits give low values
[63] = locus YPR025C, strain CCL1, hits give low values
[64] = locus YPR106W, strain ISR1, hits give low values
[65] = locus YPR111W, strain DBF20, hits give low values
[66] = strain NNK1, hits give low values
[67] = strain TSCII, hits give low values

Measured: normalized growth

Cc1ccc(S(=O)(=O)Nc2nc(-c3ccc(C)c(Cl)c3)c(C)s2)cc1
active: [25] 1.77 [resistant] | [26] 2.3 [resistant] | [29] 1.77 [resistant] | [39] 1.41 [resistant] | [56] 2.03 [resistant] | [62] 1.74 [resistant]
inactive: [1] 0.994 | [2] 0.99 | [3] 0.98 | [4] 0.991 | [5] 0.988 | [6] 0.991 | [7] 0.988 | [8] 0.989 | [9] 0.993 | [10] 0.983 | [11] 0.989 | [12] 0.983 | [13] 0.989 | [14] 0.985 | [15] 1.04 | [16] 1.02 | [17] 1.02 | [18] 0.989 | [19] 0.998 | [20] 0.992 | [21] 1.02 | [22] 0.99 | [23] 1.02 | [24] 1.01 | [27] 0.942 | [28] 0.983 | [30] 0.925 | [31] 1.02 | [32] 0.979 | [33] 1.04 | [34] 0.986 | [35] 0.997 | [36] 0.981 | [37] 0.986 | [38] 1.08 | [40] 0.995 | [41] 1.02 | [42] 0.99 | [43] 0.988 | [44] 0.987 | [45] 0.992 | [46] 0.981 | [47] 0.996 | [48] 0.992 | [49] 0.996 | [50] 0.996 | [51] 0.982 | [52] 0.991 | [53] 0.987 | [54] 1.02 | [55] 1.05 | [57] 0.985 | [58] 1.02 | [59] 1.01 | [60] 1.03 | [61] 0.986 | [63] 0.985 | [64] 0.992 | [65] 0.987 | [66] 0.995 | [67] 0.994

Cc1ccc(-c2nc(NS(=O)(=O)c3cccc4nonc34)sc2C)cc1Cl
inactive: [1] 0.965 | [2] 0.972 | [3] 0.967 | [4] 0.973 | [5] 0.959 | [6] 0.97 | [7] 0.976 | [8] 0.962 | [9] 0.975 | [10] 0.964 | [11] 0.984 | [12] 0.972 | [13] 0.961 | [14] 0.97 | [15] 0.975 | [16] 1 | [17] 0.994 | [18] 0.972 | [19] 0.946 | [20] 0.965 | [21] 0.997 | [22] 0.964 | [23] 0.962 | locus YGR052W, strain FMP48, hits give low values 1.07 | [24] 0.991 | [25] 1.06 | [26] 1.07 | locus YHR082C, strain KSP1, hits give low values 1.09 | [27] 0.981 | [28] 0.972 | [29] 1.06 | [30] 0.975 | [31] 0.999 | [32] 0.972 | [33] 0.985 | locus YJR066W, strain TOR1, hits give low values 1.1 | [34] 0.981 | [35] 1 | [36] 0.967 | [37] 0.968 | [38] 1.04 | [39] 0.963 | [40] 0.978 | [41] 0.985 | [42] 0.987 | [43] 0.967 | [44] 0.981 | [45] 0.975 | [46] 0.967 | [47] 0.978 | [48] 0.959 | locus YNL183C, strain NPR1, hits give low values 1.01 | [49] 0.953 | [50] 0.947 | [51] 0.984 | [52] 0.951 | [53] 0.999 | [54] 0.988 | [55] 1.03 | [56] 1.01 | [57] 0.973 | [58] 0.993 | [59] 0.992 | [60] 0.991 | [61] 0.951 | [62] 1.01 | [63] 0.97 | [64] 0.963 | [65] 0.953 | [66] 0.971 | [67] 0.956
